Laboratory results: PubChem BioAssay (NCATS)
Records with an inconclusive call do not appear. Activity calls are given as the source filed them. Calls follow the shape of the dose curve; as a rule, active = well fitted cell-killing curve with a large enough effect; inconclusive = small, poorly fitted or top-dose-only effect, or effect the other way; inactive = flat fitted curve, though single readings scatter.

Tests used:
Assay in all cases: Primary qHTS to identify gynecologic anti-cancer compounds using libraries of approved drugs and bioactive compounds (AID 1345084); also: nearly all actives have a fitted effect of over 55% in size
Conditions in all cases: Gynecologic cancer cell panel viability, ATPlite luminescence, 48 h; series mostly up to 57.5 µM
[1] = tested on: SKOV3
Procedure, shortened: (§1)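 In this quantitative HTS, cell killing is estimated from loss of ATP-dependent luciferase light. Cells see five compound concentrations over a 48 h exposure.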

[2] = tested on: Tov-21-G
Procedure, shortened: as §1

[3] = tested on: Tov112D
Procedure, shortened: as §1
% is scaled to controls: 0 for no effect and ±100 for the full control effect.

Cc1[nH]cnc1C1CCN(c2nc3cccc4c3n2CCC4=O)CC1
inactive: Potency [1] | Potency [2] | Potency [3]

C=C1CCC(OC(C)=O)C2(C)CC3(O)OC(=O)C(C)=C3CC12 (stereo unspecified)
inactive: Potency [1] | Potency [2] | Potency [3]

COC(=O)C1=CO[C@@H](O[C@@H]2O[C@H](CO)[C@@H](O)[C@H](O)[C@H]2O)[C@@H]2[C@@](C)(O)[C@@H](O)C[C@]12O
inactive: Potency [1] | Potency [2] | Potency [3]

CC1=CC(=O)CC(C)(C)C1(O)CCC(C)O (stereo unspecified)
inactive: Potency [1] | Potency [2] | Potency [3]

O=C(O)c1cc(O)c2cccc(O)c2c1O[C@@H]1O[C@H](CO)[C@@H](O)[C@H](O)[C@H]1O
inactive: Potency [1] | Potency [2] | Potency [3]

C[C@@H]1CC[C@H]2C(C)(C)[C@H](O)[C@H](O)C[C@]2(C)[C@@]12Cc1c(O)cc3c(c1O2)CNC3=O
inactive: Potency [1] | Potency [2] | Potency [3]

CC(=O)OCC(=O)O[C@@H]1[C@H]2[C@@H](OC(=O)c3ccccc3)[C@@H](C)C[C@]2(O)[C@H](OC(C)=O)C2(C)[C@H]3CC(C)(C)C(=O)[C@@H]3CC1(OC(C)=O)[C@@H]2OC(C)=O (stereo partly specified)
inactive: Potency [1] | Potency [2] | Potency [3]

Nc1nonc1C(=Nc1ccc(F)c(Cl)c1)NO
inactive: Potency [1] | Potency [2] | Potency [3]

C=CC1(C)C=C2C(=O)CC3C(C)(C)CCCC3(C(=O)O)C2(O)CC1 (stereo unspecified)
inactive: Potency [1] | Potency [2] | Potency [3]

C=C1CCC2C(C)(CO[C@@H]3O[C@H](CO)[C@@H](O)[C@H](O)[C@H]3O)C(O)CCC2(C)C1C(=O)CC1=CCOC1=O (stereo partly specified)
inactive: Potency [1] | Potency [2] | Potency [3]

CC(C)=CCCC1(C)Oc2cc3c(c4c2C2C(O4)C(C)(O)CCC21)CN(C(CCC(=O)O)C(=O)O)C3=O (stereo unspecified)
inactive: Potency [1] | Potency [2] | Potency [3]

COc1ccc(/C=C/C(=O)O[C@@H]2[C@@H](OC(C)=O)[C@@H](OC(C)=O)[C@H](O[C@H]3[C@@H]4C=CO[C@@H](O[C@@H]5O[C@H](CO)[C@@H](O)[C@H](O)[C@H]5O)[C@@H]4[C@@]4(CO)O[C@@H]34)O[C@H]2C)cc1O
inactive: Potency [1] | Potency [2] | Potency [3]

OCC1OC(Oc2cc(O)c3c(c2)OC(c2ccc(O)cc2)C(O)C3)C(O)C1O (stereo unspecified)
inactive: Potency [1] | Potency [2] | Potency [3]

C=C1C(=O)OC2/C=C(\C)CC/C=C(\C(=O)O)CC/C=C(\C)CCC12 (stereo unspecified)
inactive: Potency [1] | Potency [2] | Potency [3]

COc1ccc(C)c2sc(NC(=O)c3ccncc3)nc12
inactive: Potency [1] | Potency [2] | Potency [3]

O=C1Nc2ccc(O)cc2O[C@H]1O[C@@H]1O[C@H](CO)[C@@H](O)[C@H](O)[C@H]1O
inactive: Potency [1] | Potency [2] | Potency [3]

CCOC(=O)[C@H](CCc1ccccc1)CC1(C(=O)N[C@H]2CCc3ccccc3N(CC(=O)O)C2=O)CCCC1
inactive: Potency [1] | Potency [2] | Potency [3]

C=C(C(=O)OC)C1CCC2(C)C(O[C@@H]3O[C@H](CO)[C@@H](O)[C@H](O)[C@H]3O)CC(=O)C(C)C2C1O (stereo partly specified)
inactive: Potency [1] | Potency [2] | Potency [3]

N#CC1C(=O)Nc2scc(-c3ccc(-c4ccccc4O)cc3)c2C1=O (stereo unspecified)
inactive: Potency [1] | Potency [2] | Potency [3]

CC[C@H]1OC(=O)[C@H](C)[C@@H](O[C@H]2C[C@@](C)(OC)[C@@H](O)[C@H](C)O2)[C@H](C)[C@@H](O[C@@H]2O[C@H](C)C[C@H](N(C)C)[C@H]2O)[C@@](C)(O)C[C@@H](C)[C@@H]2N[C@@H](COCCOC)OC([C@H]2C)[C@]1(C)O
inactive: Potency [1] | Potency [2] | Potency [3]

CC1=CCC2C(C)(CO)CCCC2(CO)C1CO (stereo unspecified)
inactive: Potency [1] | Potency [2] | Potency [3]

C/C=C/C=C/C=C/C(=O)O[C@@H]1C=C(CO)C(O)(C(=O)O)[C@@]2(C)CCCC(C)(C)[C@H]12 (stereo partly specified)
inactive: Potency [1] | Potency [2] | Potency [3]

CC1(C)C(=O)C(C)(C)c2cc(C(=O)Nc3ccc(C(=O)O)cc3)ccc21
inactive: Potency [1] | Potency [2] | Potency [3]

O=c1ccn(C2OC(CO)C(O)C2O)c(=O)[nH]1 (stereo unspecified)
inactive: Potency [1] | Potency [2] | Potency [3]

CC1CCC2C(C)(C)C(O)CCC2(C)C12Cc1c(O)cc3c(c1O2)CN(C(CCC(N)=O)C(=O)O)C3=O (stereo unspecified)
inactive: Potency [1] | Potency [2] | Potency [3]

C[C@@H]1O[C@@H](O[C@H]2[C@H](O[C@H]3CC[C@@]4(C)C(CC[C@]5(C)C4CC=C4C6CC(C)(C)CC[C@]6(C(=O)O[C@@H]6O[C@H](CO[C@@H]7O[C@H](CO)[C@@H](O[C@@H]8O[C@@H](C)[C@H](O)[C@@H](O)[C@H]8O)[C@H](O)[C@H]7O)[C@@H](O)[C@H](O)[C@H]6O)CC[C@]45C)[C@]3(C)CO)OC[C@H](O)[C@@H]2O)[C@H](O)[C@H](O)[C@H]1O (stereo partly specified)
inactive: activity change, negative = cytotoxicity [1] -11.7% [at 6.55 µM] | activity change, negative = cytotoxicity [2] 8.28% [at 6.55 µM] | activity change, negative = cytotoxicity [3] -13.6% [at 6.55 µM]

C[C@@H]1O[C@@H](O[C@@H]2[C@@H](O)[C@H](O[C@@H]3[C@@H](O)[C@@H](O)[C@H](O[C@H]4[C@H](OC(=O)[C@]56CCC(C)(C)C[C@H]5C5=CCC7[C@@]8(C)C[C@H](O)[C@H](O[C@@H]9O[C@H](C(=O)O)[C@@H](O)[C@H](O)[C@H]9O)[C@@](C)(CO)C8[C@H](O)C[C@@]7(C)[C@]5(C)CC6)OC[C@H](O)[C@@H]4O)O[C@H]3C)OC[C@H]2O)[C@H](O)[C@H](O)[C@H]1O (stereo partly specified)
inactive: activity change, negative = cytotoxicity [1] -6.44% [at 6.55 µM] | activity change, negative = cytotoxicity [2] -4.43% [at 6.55 µM] | activity change, negative = cytotoxicity [3] 4.06% [at 6.55 µM]

O=C(O)CCc1cccc(O[C@@H]2O[C@H](CO)[C@@H](O)[C@H](O)[C@H]2O)c1O
inactive: Potency [1] | Potency [2] | Potency [3]

COc1ccc2c(c1)OC[C@]1(O)c3cc4c(cc3O[C@H]21)OCO4
inactive: Potency [1] | Potency [2] | Potency [3]

C=C1CC23CCC4[C@@](C)(CCC[C@@]4(C)C(=O)O)C2CCC1C3 (stereo partly specified)
inactive: Potency [1] | Potency [2] | Potency [3]

C=C[C@H]1[C@H](O[C@@H]2O[C@H](CO)[C@@H](O)[C@H](O)[C@H]2O)OC=C(C(=O)OC)[C@H]1C[C@@H]1N[C@H](C(=O)O)Cc2c1[nH]c1ccccc21
inactive: Potency [1] | Potency [2] | Potency [3]

O=C1NC(Cc2ccc(O)cc2)C(=O)N2CCCC12 (stereo unspecified)
inactive: Potency [1] | Potency [2] | Potency [3]

O=C(/C=C/c1ccccc1)OCC1=CC[C@@H]2C(C(=O)O)=CO[C@@H](O[C@@H]3O[C@H](CO)[C@@H](O)[C@H](O)[C@H]3O)[C@H]12
inactive: Potency [1] | Potency [2] | Potency [3]

C=CC(C)(CC/C=C(\C)CC/C=C(\C)CC(O)/C=C(\C)C(=O)O)O[C@@H]1O[C@H](CO)[C@@H](O)[C@H](O)[C@H]1O[C@@H]1O[C@H](CO)[C@@H](O)[C@H](O)[C@H]1O (stereo partly specified)
inactive: Potency [1] | Potency [2] | Potency [3]

CC12CCC3C(C)(C)C(O)CCC3(C)C1Cc1c(oc(C(=O)O)cc1=O)O2 (stereo unspecified)
inactive: Potency [1] | Potency [2] | Potency [3]

COc1cc(C2OCC3C(c4ccc(OC5OC(CO)C(O)C(O)C5O)c(OC)c4)OCC23)ccc1O (stereo unspecified)
inactive: Potency [1] | Potency [2] | Potency [3]

CCn1cc(C2=NOC(C(=O)Nc3c(C)n(C)n(-c4ccccc4)c3=O)C2)c(C)n1 (stereo unspecified)
inactive: Potency [1] | Potency [2] | Potency [3]

CC/C=C\C[C@H]1C(=O)C=C[C@@H]1CCCCCCCC(=O)O
inactive: Potency [1] | Potency [2] | Potency [3]

CNC(=O)[C@H]1O[C@@H](n2cnc3c(NCc4ccc(N)c(I)c4)ncnc32)[C@H](O)[C@@H]1O
inactive: activity change, negative = cytotoxicity [1] -8.5% [at 11.6 µM] | activity change, negative = cytotoxicity [2] 15.7% [at 11.6 µM] | activity change, negative = cytotoxicity [3] 25.2% [at 11.6 µM]

CC1(C)CC(=O)N(CCCCN2CCN(c3ncccn3)CC2)C(=O)C1
inactive: Potency [1] | Potency [2] | Potency [3]

Nc1ncnc2c1ncn2[C@H]1CCCO1
inactive: Potency [1] | Potency [2] | Potency [3]

C/C=C(/C)C(=O)O[C@H]1C=C(C)C[C@H](OC(=O)c2ccc(O)cc2)C2[C@](O)(C(C)C)CC[C@@]21C (stereo partly specified)
inactive: Potency [1] | Potency [2] | Potency [3]

O=C(/C=C/c1ccc(O)cc1)O[C@H]1[C@@H]2C=CO[C@@H](O[C@@H]3O[C@H](CO)[C@@H](O)[C@H](O)[C@H]3O)[C@@H]2[C@@]2(CO)O[C@@H]12
inactive: Potency [1] | Potency [2] | Potency [3]

CC(=O)O[C@H]1CC[C@@]2(CI)C(=CC[C@@H]3[C@@H]2CC[C@]2(C)[C@@H]([C@H](C)CCCC(C)C)CC[C@@H]32)C1
inactive: activity change, negative = cytotoxicity [1] 5.27% [at 11.6 µM] | activity change, negative = cytotoxicity [2] 10.3% [at 11.6 µM] | activity change, negative = cytotoxicity [3] 11.8% [at 11.6 µM]

COc1cc(C2Oc3c(O)cc(CCCO)cc3C2CO)ccc1O[C@H]1O[C@H](C)[C@@H](O)[C@H](O)[C@@H]1O (stereo partly specified)
inactive: Potency [1] | Potency [2] | Potency [3]

COc1ccc(C(O[C@@H]2O[C@H](CO)[C@@H](O)[C@H](O)[C@H]2O)C(CO)Oc2ccc(/C=C/CO)cc2OC)cc1O (stereo partly specified)
inactive: Potency [1] | Potency [2] | Potency [3]

O=C(/C=C/c1ccc(O)cc1)OCC1=C[C@@H](O)[C@@H]2C=CO[C@@H](O[C@@H]3O[C@H](CO)[C@@H](O)[C@H](O)[C@H]3O)[C@H]12
inactive: Potency [1] | Potency [2] | Potency [3]

Cc1cc(O)cc(Oc2cc(C)c(C(=O)O)c(O)c2)c1
inactive: Potency [1] | Potency [2] | Potency [3]

CC(CO[C@@H]1O[C@H](COC(=O)/C=C/c2ccc(O)c(O)c2)[C@@H](O)[C@H](O)[C@H]1O)C1(O)COC(=O)C1 (stereo partly specified)
inactive: Potency [1] | Potency [2] | Potency [3]

CC1=CC(=O)C2C(C)(C)CCCC2(C)C12CCC1(COC(=O)C1)O2 (stereo unspecified)
inactive: Potency [1] | Potency [2] | Potency [3]

COC(=O)c1cc(CN2CCN(C(=N)N)CC2)cc(C(=O)N2CCN(C(=O)c3ccc(C(=N)N)cc3)CC2)c1
inactive: Potency [1] | Potency [2] | Potency [3]

COC(=O)[C@@]1(C)CC[C@]2(C(=O)O[C@@H]3O[C@H](CO)[C@@H](O)[C@H](O)[C@H]3O)CC[C@]3(C)C(=CCC4[C@@]5(C)CC[C@H](O[C@@H]6O[C@H](C(=O)O)[C@@H](O)[C@H](O)[C@H]6O)C(C)(C)C5CC[C@]43C)[C@@H]2C1 (stereo partly specified)
inactive: activity change, negative = cytotoxicity [1] -12.6% [at 11.6 µM] | activity change, negative = cytotoxicity [2] 1.4% [at 11.6 µM] | activity change, negative = cytotoxicity [3] -8.48% [at 11.6 µM]
